A selection: hits, their analogues and other compounds. The true share with any hit is near 2.3%.
SENP8 block-1: SENP8 protease inhibition; Q96LD8; AID 2540; 330,000 compounds, 1.2% hits; inhibition, % at 10 µM; purified SENP8, Z-RLRGG-aminoluciferin cleavage, luminescence; in the data active = inhibition above about 50%
LGR2 inh: blocks bursicon-induced cAMP signaling via Drosophila LGR2 | AID 720647 | 380,000 compounds, 0.35% hits | HEK293 LGR2, CRE-luciferase, bursicon-stimulated, 4 h | inhibition, % at 9.99 µM;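 active = drop in luminescence signal, shown as inhibition above about 50% in the replicate tests, limit read from the data, passing the limit was not always enough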;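 note: agonist challenge used bursicon conditioned medium at about half maximal strength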
SENP7 block: SENP7 protease inhibition | Q9BQF6 | 330,000 compounds, 1.5% hits | recombinant SENP7, Z-RLRGG-aminoluciferin luminescence, 40 min | inhibition, % at 5 µM;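 active = inhibition above about 50% at the single test dose, limit read from the data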
HSP90 inh: HSP90 refolding inhibition in rabbit reticulocyte lysate; luciferase refolding luminescence, 3 h; inhibition, % at 5.6 µM; 290,000 compounds, 0.91% hits; AID 1789;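 active = inhibition above the screen-wide mean plus 3 SD, computed separately per campaign, cut at about 16% in these data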;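 note: inhibitors lower the luminescence because luciferase stays unfolded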
SENP6 inh: blocks the human protease SENP6. Q9GZR1. Recombinant SENP6 catalytic domain, aminoluciferin luminescence. inhibition, % at 10 µM. 330,000 compounds, 1.8% hits. AID 2599;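 active = inhibition above about 50% at the single tested dose, limit read from the data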
Target sequence (Q9GZR1 628-1112 limits assumed): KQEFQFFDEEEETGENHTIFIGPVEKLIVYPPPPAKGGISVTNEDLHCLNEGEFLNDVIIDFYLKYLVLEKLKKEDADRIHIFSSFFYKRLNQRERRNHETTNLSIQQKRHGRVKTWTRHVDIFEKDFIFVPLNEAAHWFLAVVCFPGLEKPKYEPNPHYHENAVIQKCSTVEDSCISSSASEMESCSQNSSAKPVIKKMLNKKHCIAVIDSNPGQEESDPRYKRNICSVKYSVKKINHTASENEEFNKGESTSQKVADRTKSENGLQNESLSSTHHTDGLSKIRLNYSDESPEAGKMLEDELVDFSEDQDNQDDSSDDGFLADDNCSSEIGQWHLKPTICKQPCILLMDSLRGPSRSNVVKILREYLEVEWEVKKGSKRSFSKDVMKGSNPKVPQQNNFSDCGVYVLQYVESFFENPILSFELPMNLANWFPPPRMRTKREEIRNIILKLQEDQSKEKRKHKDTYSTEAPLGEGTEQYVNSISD
SENP8 block-2: SENP8 (human) protease inhibition | Q96LD8 | recombinant SENP8, Nedd8 substrate fluorescence | inhibition, % at 20 µM | 360,000 compounds, 0.64% hits | AID 602440; in the data active = inhibition mostly above about 40%, no sharp cut-off; inactive = mostly below about 27%
SENP8 confirm: human SENP8 inhibition, confirmed; inhibition, % at 12.5 µM; 6,200 compounds, 40% hits; Recombinant SENP8, Z-RLRGG-aminoluciferin luminescence, 60 min; shares compounds with SENP7 block; AID 488912;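 active = mean inhibition across replicates above about 50%, limit read from the data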
SENP6 conf: confirmation of human SENP6 protease inhibitors; shares compounds with SENP7 block; recombinant SENP6, Z-RLRGG-aminoluciferin luminescence; inhibition, % at 12.5 µM; 6,200 compounds, 58% hits; AID 488915
SENP7 conf: human SENP7 inhibition, confirmed. AID 488917. recombinant SENP7, Z-RLRGG-aminoluciferin luminescence, 40 min. inhibition, % at 12.5 µM. shares compounds with SENP7 block. 6,200 compounds, 69% hits
Casp3 select: selectivity test for SENP inhibitors: human caspase-3 inhibition | shares compounds with SENP7 block | purified caspase-3, Z-DEVD-aminoluciferin luminescence, 60 min | inhibition, % at 12.5 µM | 6,200 compounds, 60% hits;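 active = mean inhibition above about 50%, limit read from the data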
SENP luc ctr: luminescence interference (SENP counter-screen). shares compounds with SENP7 block. Pre-incubated SENP8/Z-RLRGG-aminoluciferin, luciferase luminescence interference. inhibition, % at 12.5 µM. 6,200 compounds, 39% hits. AID 488919;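 active = mean inhibition above about 50% when retested at one dose, limit read from the data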
Of the large screens only hits and unclear results are named; the others gave an inactive call (follow-up assays come after a bar, where shown).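 Rule for the calls, unless noted: active = mean inhibition above about 50% in the one-dose retest (limit read from the data); inactive = the rest.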

O=C(Oc1ccc(Br)cc1C(=S)N1CCCC1)c1ccccc1Cl	none (no result: LGR2 inh)
CN=c1sc(C(=O)Nc2ccccc2)c(C)n1C	none
Cc1nccc(-c2cc(-c3ccc(Cl)cc3Cl)no2)n1	SENP8 block-1 84, SENP7 block 88, SENP6 inh 89 (no result: LGR2 inh) | SENP8 confirm 73 | SENP6 conf 77 | SENP7 conf 94 | Casp3 select 84 | SENP luc ctr inactive
C[C@@H]1CN([C@@H](C)CO)C(=O)c2cc(-c3ccc(F)cc3)cnc2O[C@@H]1CN(C)C(=O)NC1CCCC1	none (no result: SENP8 block-1, SENP7 block, HSP90 inh, SENP6 inh, SENP8 block-2)
CCc1cc2cc(C(=O)Nc3ccc(F)cc3)sc2s1	SENP7 block 79 (no result: LGR2 inh) | SENP8 confirm inactive | SENP6 conf inactive | SENP7 conf inactive | Casp3 select inactive | SENP luc ctr inactive
O=C(O)c1ccc(COc2ccccc2Cl)cc1	SENP8 block-1 57, SENP6 inh 72 | SENP8 confirm inactive | SENP6 conf 66 | SENP7 conf 91 | Casp3 select 85 | SENP luc ctr 70
COc1cc(/C=N/Nc2nncn2/N=C/c2ccc(O)c(OC)c2)ccc1O	none
COc1ccccc1-c1ccc2n(c1=O)C[C@H]1[C@H](CO)[C@@H](C(=O)NCc3ccccc3F)N[C@@H]21	none (no result: SENP8 block-1, SENP7 block, HSP90 inh, SENP6 inh, SENP8 block-2)
O=C(O)c1ccc(-c2nc3scc(-c4ccccc4)c3c(=O)[nH]2)cc1	SENP6 inh 61.1 | SENP8 confirm inactive | SENP6 conf inactive | SENP7 conf 61.9 | Casp3 select inactive | SENP luc ctr inactive
COCCCOc1cc(NCc2ccccc2)c2ncn(C(C)C)c2c1	none (no result: HSP90 inh)
CCCc1[nH]n(-c2nc3ccccc3s2)c(=O)c1C=NCC1CCCO1 (stereo not drawn)	none
COc1ccccc1NC(=O)/C=C/c1ccc2c(c1)OCO2	SENP8 block-1 65.2, SENP7 block 68.2, SENP6 inh 72.7 | SENP8 confirm 78.2 | SENP6 conf 75.3 | SENP7 conf 93.2 | Casp3 select 72.8 | SENP luc ctr inactive
Cc1ccc2nc(N3C(=O)C(O)=C(C(=O)c4ccco4)C3c3cccs3)sc2c1 (stereo not drawn)	SENP8 block-1 52.6, SENP6 inh 74.2 | SENP8 confirm inactive | SENP6 conf inactive | SENP7 conf inactive | Casp3 select inactive | SENP luc ctr inactive
Nc1nc(Nc2ccc(Cl)cc2)nc2ccccc12	SENP8 block-1 95.4, SENP7 block 97.3, HSP90 inh 16.1, SENP6 inh 97.8 (no result: LGR2 inh) | SENP8 confirm 96.1 | SENP6 conf 96.8 | SENP7 conf 100.8 | Casp3 select 93.0 | SENP luc ctr 94.6
CC(O)CNCCCCOc1ccc(OCc2ccccc2)cc1 (stereo not drawn)	none
CCCNC(=O)[C@H]1[C@H](CO)[C@H]2Cn3c(ccc(-c4cccc(OC)c4)c3=O)[C@@H]1N2CC	none (no result: SENP8 block-1, SENP7 block, HSP90 inh, SENP6 inh, SENP8 block-2)
O=C(/C=C/c1c(F)cccc1Cl)Nc1ncccn1	none
CO[C@H]1CN(C)C(=O)c2ccc(NS(=O)(=O)c3cn(C)cn3)cc2OC[C@@H](C)N(C)C[C@H]1C	none (no result: SENP8 block-1, SENP7 block, HSP90 inh, SENP6 inh, SENP8 block-2)
O=C(Nc1nc2c(s1)CCCC2)c1cccnc1	none
COc1ccc(NC(=O)c2cc3ccccc3o2)cc1	SENP6 inh 64 | SENP8 confirm inactive | SENP6 conf inactive | SENP7 conf 71 | Casp3 select 50 | SENP luc ctr inactive

Compound activity as filed in PubChem BioAssay.
